# Assays:
# Assay in all cases: PBM binding z-score (relative to random genomic background probes); higher = stronger binding; sequences stand for … in GC…GCGATTGACAGCGTAGAATGAAGG
# [1] = test system: RARb homodimer (NR concentration 270 nM)
# Summary of the method: (§1)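 Ligand-free nuclear receptor dimers were applied to custom Agilent 4×180K protein-binding microarrays whose double-stranded probes carried direct-repeat seeds, single-nucleotide variants, half-site ablations and random human genomic background sequences in 34-nt variable regions. Incubation lasted 1 h. Binding z-scores were computed against the random background probes from regression-normalized fluorescence.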
# [2] = test system: RARg:RXRa (NR concentration 270 nM, RXRa partner concentration 90 nM)
# Summary of the method: as §1
# [3] = test system: RARg homodimer (NR concentration 270 nM)
# Summary of the method: as §1
# [4] = test system: RXRa DBDmut IVT, anti-RXR (DBD mutation: RXRa K156A/R161A, NR concentration 90 nM)
# Summary of the method: as §1
# [5] = test system: RXRa homodimer (NR concentration 180 nM)
# Summary of the method: as §1
# [6] = test system: THRa:RXRa (NR concentration 90 nM, RXRa partner concentration 90 nM)
# Summary of the method: as §1
# [7] = test system: THRa homodimer (NR concentration 90 nM)
# Summary of the method: as §1
# [8] = test system: VDR homodimer (NR concentration 270 nM)
# Summary of the method: as §1
Sequence,PBM binding z-score [1],PBM binding z-score [2],PBM binding z-score [3],PBM binding z-score [4],PBM binding z-score [5],PBM binding z-score [6],PBM binding z-score [7],PBM binding z-score [8]
AGAATGAGGTTATTAAGATTAGGGAATTGCGGTC,0.809,1.27,0.836,2,1.72,2.05,0.933,1.29
ATCGAAAGGTCGAGGTGAGTAAAGAGAAAGGGAA,2.34,4.22,4.38,0.813,4.08,2.63,0.539,0.357
AGAATGAGGTTAGGATCAGGGAAACAGAATACAT,1.09,1.15,0.965,0.213,1.37,2.13,0.948,0.389
ATCTCGAGGTAACCAAGTTCAGTGAATGCCGAAC,1.62,0.86,1.02,0.865,0.825,2.41,0.867,3.01
CTCGAAAGGTCGGTTGAGGCGAGTATACGGATAA,1.33,2.36,2.23,0.644,1.72,4.02,-0.501,-0.121
CCTACTGGGCCAAGGTAATTGATCAGTCAAAGCA,0.0571,-0.354,-0.0827,-0.902,-0.382,0.383,-0.112,-0.51
TCTTGTAGATCAATACAGGTTAAGAAAGTGCGCT,0.644,0.423,0.26,1.25,0.787,1.46,-0.0772,0.463
CCTAGCAGGCCAGCGTCACTCAAGCATTTCGCTT,-0.555,-0.553,-0.578,-0.0144,-0.744,-0.634,-0.783,-0.635
TCTTGTAGATCAACAGGAGGTGAAGAAAGATCGA,0.000947,0.381,0.0903,0.184,0.315,0.726,-0.344,-0.884
ATCTCTAGGAAACCAAGTTCAGTGAATGCCGAAC,1.32,0.329,0.454,0.614,0.323,0.46,0.191,2.72
AGTCAAAGTTCAGGACGAGGAAACGTAAAGCACG,2.85,4.29,4.75,2.81,3.17,2.42,0.288,1.64
AGAATGAGGGTATTAAGATCAGGGAATTGCGGTC,0.61,0.0247,0.0754,0.633,0.379,0.534,0.27,0.315
ATCGAAAGGTCGAGGTGAGAATAGAGAAAGGGAA,2.77,4.3,4.7,0.437,4.86,2.73,0.58,-0.0619
CCGAGTATGTTATGGGGCATTCAGGCAACGGTGA,0.485,0.112,0.276,0.833,0.294,0.302,0.125,0.00991
AGTCAAAGTGCAGGACGAGGTAACGTAAAGCACG,0.382,0.878,1.15,-0.269,0.45,2.23,0.449,0.0328
GCTAACAGGCCATTTGGGTCACTCAATGACGGGC,2.13,1.1,1.63,0.69,1.06,2.13,0.884,0.601
GCGACTGGGGCATCAGCAGCTTACCATAACTTAA,-0.217,-0.328,-0.193,0.178,-0.47,-0.225,-0.422,-0.429
ACAGACAGGTGAGTGAAGGGAACTCAGCTGGACG,-0.231,0.199,0.0505,-0.777,0.39,0.0282,-0.679,-0.331
AATACAGGGTCACTAGGCCAGAGTTGGTACGAAT,3.56,5.2,5.06,2.8,5.94,3.51,1.21,2.58
ACTATTAGTTTAGACGAGGGCAACCGATAGGTTG,1.49,0.78,1.15,0.931,0.581,2.5,0.435,1.65
TCGAGTAGGTTAGGTGCATTCAGAATGGCGTCGA,0.197,-0.25,-0.0841,1.04,0.1,-0.142,-0.111,1.47
CCTAGTTGGTCAGGAGGTCATACACCGGATATGA,3.79,4.56,3.35,0.572,4.2,3.23,1.8,2.73
CGTACTAGGTCATTGACAGGACAGTGAATAGTAA,2.49,4.45,4.13,2.38,2.6,2.9,0.971,1.45
CAGCCTAGGTCAGGGCCAGTATAGGAGGAACGTT,2.58,3.08,3.8,-0.416,1.54,2.11,0.526,-0.18
CCTACTGGGCCAAAAAGGTTATTGATGCCGATAA,1.36,0.788,0.644,-0.387,1.03,0.617,-0.462,0.00157
TCTTGTAGATAAAGCAGGTTAAGAAAGCCTGAGT,0.29,0.138,0.0703,0.785,0.499,0.47,-0.334,0.374
AGAATGAGGTTACCGAAGATCAGGGAAACGCTTG,0.586,2.27,1.76,1.5,2.87,3.05,0.672,0.193
ATCTCTAGGTAAGACTCTGTTCAGTGAAGAACGC,0.515,-0.0818,0.134,0.365,0.0121,0.57,0.576,-0.00157
CGTCCAGGGTCAGCAGGTCAGTGAAAGCGACGTG,4.51,6.01,5.75,1.59,5.4,3.61,1.32,1.25

# From the supplement of paper PMC6555819
